The source of these data is PubChem BioAssay AID2599 (Sanford-Burnham Center for Chemical Genomics, 2010).

Structures are written as SMILES. About 5,800 (1.8%) of roughly 330,000 compounds were called active.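 Rule for the calls: active = inhibition above about 50% at the single tested dose (limit read from the data); inactive = the rest.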 The list comes from a sample in which actives are over-represented; it also holds similar structures and randomly drawn compounds.

This experiment deals with Sentrin-specific protease 6 (Homo sapiens) (UniProt Q9GZR1). As to the kind of experiment: SENP6 protease inhibitors, primary screen, biochemical, luminescence, uHTS (AID 2599).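 Note: plate controls were DMSO wells with enzyme for no effect and DMSO wells lacking enzyme for full effect.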 Conditions: Recombinant SENP6 catalytic domain, aminoluciferin luminescence; at 10 µM; stronger effect = higher value.
Sequence of Sentrin-specific protease 6 (Homo sapiens) (Q9GZR1 628-1112 limits assumed): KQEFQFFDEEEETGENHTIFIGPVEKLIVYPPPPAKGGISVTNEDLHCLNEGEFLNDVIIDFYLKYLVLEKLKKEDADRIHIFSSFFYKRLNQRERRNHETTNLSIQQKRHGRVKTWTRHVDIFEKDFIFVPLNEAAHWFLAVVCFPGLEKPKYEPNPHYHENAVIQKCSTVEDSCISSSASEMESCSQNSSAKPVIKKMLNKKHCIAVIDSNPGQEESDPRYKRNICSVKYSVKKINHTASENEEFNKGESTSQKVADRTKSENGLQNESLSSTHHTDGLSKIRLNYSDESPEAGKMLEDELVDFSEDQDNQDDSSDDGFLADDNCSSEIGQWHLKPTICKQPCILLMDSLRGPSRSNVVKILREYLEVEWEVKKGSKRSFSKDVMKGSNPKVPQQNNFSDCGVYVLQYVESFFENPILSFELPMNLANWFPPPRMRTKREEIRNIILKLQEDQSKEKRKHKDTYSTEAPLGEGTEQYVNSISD
Regarding `COC(=O)C1=C(C(=O)OC)[C@@H]2N(C)c3ccccc3[C@@]23C[C@@H](C(=O)OC)N(C(C)=O)C3=N1`, the inhibition (commonly the change of the read-out against control, counted positive when it falls) was 3.79% (inactive).

For the molecule `Cc1cc(C)c(S(=O)(=O)Nc2c(C)n(C)n(-c3ccccc3)c2=O)cc1[N+](=O)[O-]`, the inhibition was -1.02% (inactive).

In the case of `COc1ccccc1N=C(C)C1=C(O)COC1=O`, the inhibition is -35% (inactive).

With `CCc1nnc(NC(=O)CSc2nnnn2-c2cccc(C(C)=O)c2)s1`, the inhibition was -12.9% (inactive).

With `CCOC(=O)C1(Cc2ccccc2C)CCCN(C(=O)CCc2c(C)noc2C)C1` (stereo not drawn), the inhibition is 9.37% (inactive).

Take `CCNC(=O)NNC(=O)C1CC(c2cccs2)=NO1` (stereo not drawn): the inhibition was -11.1% (inactive).

For the molecule `O=C(COC(=O)c1ccccn1)NNC(=O)c1ccc([N+](=O)[O-])cc1`, the inhibition is -1.82% (inactive).

Turning to `O=c1cc(Cl)c2ccccc2n1-c1ccccc1`, the inhibition was -18.3% (inactive).

Turning to `Cc1cc(C(=O)Cn2cnc3cc([N+](=O)[O-])ccc3c2=O)c(C)n1CC1CCCO1` (stereo not drawn), the inhibition is -13.2% (inactive).

Consider `N#CCCN(C(=O)COC(=O)c1ccc2c(c1)OCCO2)c1ccccc1`, for which the inhibition is 6.71% (inactive).

Regarding `Nc1ccc(-c2nnc(-c3ccc(-c4ccccc4)cc3)o2)cc1`, the inhibition was 53.4% (active).

As for `CCOc1ccc(-c2nnc(-c3ccco3)o2)cc1`, the inhibition is 85% (active).

Turning to `Cc1ccn(-c2cccc(-n3ccc(C)n3)n2)n1`, the inhibition is -0.107% (inactive).

As for `COc1ccc(NC(=O)c2cn(-c3ccccc3)nc2SC)cc1`, the inhibition is 0.083% (inactive).

On to `O=C(O)CC/C(=C\c1cc2c(cc1Br)OCO2)c1nc2ccccc2s1`, for which the inhibition was -4.31% (inactive).

In the case of `Cc1ccnc(N2C(=O)c3ccc([N+](=O)[O-])cc3C2=O)c1`, the inhibition was -9.97% (inactive).

Take `Cn1cc(CN2CCCC(CO)C2)c(-c2ccc(Oc3ccccc3)cc2)n1` (stereo not drawn): the inhibition was -24.4% (inactive).

As to `O=C(OCC(=O)N1CCCC1)c1ccco1`, the inhibition was -23.3% (inactive).

With `CC(C)C(NC(=O)c1cccc(S(=O)(=O)N2CCOCC2)c1)C(=O)NCCc1ccccn1` (stereo not drawn), the inhibition was 0.86% (inactive).

Regarding `COC(=O)c1cccc(C(=O)N2CCCC(Nc3ccc4c(c3)OCCO4)C2)c1` (stereo not drawn), the inhibition was 8.68% (inactive).

Take `CCN1C(=O)c2cccc3c(S(=O)(=O)Nc4ccccc4O)ccc1c23`: the inhibition is -9.84% (inactive).

In the case of `O=C(/C=C/Sc1ncn[nH]1)c1ccc(Cl)cc1`, the inhibition is -14.2% (inactive).

For the molecule `Cc1ccc2cccc(S(=O)(=O)N3CCN(c4ccccc4F)CC3)c2n1`, the inhibition is -3.25% (inactive).

`Cc1nonc1NC(=O)c1oc2ccccc2c1C`: the inhibition is 2.56% (inactive).

For `COc1ccc(OC)c(/C=C/C(=O)c2ccc3c(c2)OCO3)c1`, the inhibition is -8.22% (inactive).

For `CC(=O)c1c(C)[nH]c(C(=O)OCC(=O)NCCC(C)C)c1C`, the inhibition is -9.8% (inactive).

Regarding `CC(OC(=O)Cc1ccc(F)cc1)C(=O)N1CCc2ccccc21` (stereo not drawn), the inhibition is 8.22% (inactive).

For `CC1=NN(C(N)=S)C(=O)C1N=Nc1cc(Cl)ccc1Cl` (stereo not drawn), the inhibition is 67.7% (active).

Regarding `CCc1ccc2oc(-c3ccc(N)cc3)nc2c1`, the inhibition was 96.1% (active).

Consider `CC(C)Cc1cc(C(=O)Nc2cc(Br)ccc2O)no1`, for which the inhibition is 58.1% (active).

As for `Cc1ccccc1NC(=O)C1CCN(C(=O)NC2CCCCC2)CC1`, the inhibition is -18.9% (inactive).

Turning to `O=C(NCc1cccnc1)c1cccc(-c2cc3ccccc3oc2=O)c1`, the inhibition was -7.83% (inactive).

Consider `Cc1cc(NC(=O)c2ccc(F)cc2)ccc1NC(=O)c1ccco1`, for which the inhibition is 43.7% (inactive).

For the molecule `CN(Cc1nc2ccccc2s1)C(=O)c1ccc(F)cc1`, the inhibition was 2.3% (inactive).

Turning to `NS(=O)(=O)c1ccc(-c2ccc(/C=C3\SC(=O)NC3=O)o2)cc1`, the inhibition was -21.1% (inactive).

In the case of `COc1ccccc1NC(=O)CSc1nnc(-c2ccoc2C)n1CCc1ccccc1`, the inhibition is -3.86% (inactive).

For the molecule `CCN(CC)S(=O)(=O)c1ccc(C)c(NC(=O)COc2ccc(Br)cc2Cl)c1`, the inhibition is 9.17% (inactive).

`Oc1cc2c(cc1O)CN(C(=S)NCCc1ccc(Cl)cc1)CCC2`: the inhibition is 1.23% (inactive).

As to `O=C(Nc1ccccc1C(F)(F)F)c1cc(-c2ccc(O)cc2)on1`, the inhibition is 1.85% (inactive).

`O=C(CN1CCCSc2ccccc21)N1CCN(S(=O)(=O)c2cccc(F)c2)CC1`: the inhibition is -22.3% (inactive).

Consider `CC(NC(=O)c1cccc(S(=O)(=O)N2CCc3ccccc3C2)c1)c1ccco1` (stereo not drawn), for which the inhibition was -17.8% (inactive).

Take `O=S(=O)(Nc1ccc(O)c2ccccc12)c1ccc(OC(F)(F)F)cc1`: the inhibition is 74.9% (active).

On to `Cc1ccc(NS(=O)(=O)c2ccc(-c3coc(C)n3)cc2)c(C)c1`, for which the inhibition is -4.93% (inactive).

With `Cc1cccc(-n2c(C)cc(/C=N\NC(=O)c3cccs3)c2C)c1`, the inhibition was -11.3% (inactive).

For `c1ccc(-c2cc(-c3ccccc3)[nH]n2)cc1`, the inhibition was 59.9% (active).

As to `O=C(COc1ccccc1)N1CCN=C1SCc1cccc(F)c1`, the inhibition was -16.4% (inactive).

In the case of `Cc1coc2cc3oc(=O)c(CCC(=O)O)c(C)c3cc12`, the inhibition is 1.41% (inactive).

With `COc1ccc(/C=C2\SC(=O)N(CCC(=O)NCCCn3ccnc3)C2=O)cc1`, the inhibition is 15.6% (inactive).

Turning to `CCS(=O)(=O)Nc1ccc(C(=O)NCCSc2ccccc2)cc1`, the inhibition was 11.9% (inactive).

In the case of `CCOC(=O)C(C)N(c1ccccc1Cl)S(C)(=O)=O` (stereo not drawn), the inhibition is 14.8% (inactive).

For the molecule `Cc1ccc(NC(=S)N(CCCN2CCCC2)Cc2cccn2Cc2ccc(Cl)cc2)cc1`, the inhibition is -18% (inactive).

Turning to `Cc1ccc(NC(=O)c2cc(-c3ccccc3O)n[nH]2)cc1C`, the inhibition is -12.4% (inactive).

In the case of `O=C(C1=C[C@H](c2coc3ccccc3c2=O)C[C@H](OCc2ccc(CO)cc2)O1)N1CCN(Cc2ccccc2)CC1`, the inhibition was -13.7% (inactive).

Regarding `Nc1ncc(-c2cc3ccccc3oc2=O)s1`, the inhibition was 92.4% (active).

With `Cc1nc(N)c(Br)c(C)c1Br`, the inhibition was 0% (inactive).

As for `Cc1nnc(SCC(=O)Nc2ccc(S(=O)(=O)Nc3ccc(Cl)nn3)cc2)s1`, the inhibition is -2.31% (inactive).

For the molecule `CC(=O)Nc1nc(N(C)C)nc(N(C)C)n1`, the inhibition was -13.9% (inactive).

On to `Cc1cccc(NS(=O)(=O)c2cccc(C(=O)NNC(=O)c3ccccc3O)c2)c1`, for which the inhibition was 64.3% (active).

For `O=C(CN1CCCCC1)Nc1ccccc1C(=O)NC1CC1`, the inhibition was -13.9% (inactive).

Consider `Cc1cc2nc(-c3ccc(NC(=O)c4cccnc4)cc3)oc2cc1C`, for which the inhibition was -15% (inactive).

Take `CCOC(=O)C(CC)Sc1ncnc2c1nnn2-c1ccc(F)cc1` (stereo not drawn): the inhibition was -3.73% (inactive).

For `Cc1cccc(/C(N)=N/OC(=O)c2ccccc2Cl)c1`, the inhibition is 86.2% (active).

For the molecule `Cc1ccccc1NCC(=O)N/N=C\c1ccc([N+](=O)[O-])s1`, the inhibition was 44% (inactive).

With `C#CCOc1ccccc1/C=C1/C(=O)ON=C1C`, the inhibition was 9.07% (inactive).

As for `O=C(c1ccc(CSc2ccccc2)cc1)N1CCCCCC1`, the inhibition is 80.6% (active).

In the case of `COc1ccccc1N1CC(O)=C(c2nc3ccccc3s2)C1=N`, the inhibition was -18.4% (inactive).

For `CC1COC2C(O1)N(S(C)(=O)=O)CCN2S(C)(=O)=O` (stereo not drawn), the inhibition was -1.6% (inactive).

As to `COc1ccc(Cl)cc1NS(=O)(=O)c1cccc(C(=O)NC2CCC(O)CC2)c1` (stereo not drawn), the inhibition is 3.9% (inactive).

Turning to `CCOCCN(C=O)c1cccc(OC)c1`, the inhibition is -10.1% (inactive).

On to `CC(=C/c1ccccc1)/C=N/NC(=O)c1cc(C)oc1C`, for which the inhibition is 90.1% (active).

Turning to `COc1ccc(Cl)cc1NS(=O)(=O)c1cccc(C(=O)NCC2CCCO2)c1` (stereo not drawn), the inhibition is -6.29% (inactive).

As for `Cc1[nH][nH]c(=O)c1C(c1ccc(-c2ccc(Cl)cc2)o1)c1c(C)[nH][nH]c1=O`, the inhibition is 53.1% (active).

`C=CCn1c(C)cc(C2=NNC(=NCC)SC2)c1C`: the inhibition was 92.9% (active).

For the molecule `Cc1ccc(C(=O)N/N=C\c2cc(Br)c(Br)o2)cn1`, the inhibition is 66% (active).

`COc1cc2ccccc2cc1C(=O)Nc1nc(C)c(C(C)=O)s1`: the inhibition was 16.4% (inactive).

`CC(C)Sc1ncnc2c1cnn2-c1ccccc1`: the inhibition is 38.9% (inactive).

Consider `CCOC(=O)c1ccc(Nc2cc(C)nc3nc(C)nn23)cc1`, for which the inhibition was 3.17% (inactive).

Regarding `O=C(Nc1ccccc1-c1nc2ccccc2[nH]c1=O)c1cccs1`, the inhibition was 0.16% (inactive).

On to `Cc1cc(C)cc(NC(=O)N2CCCCCCC2)c1`, for which the inhibition is -8.39% (inactive).

As to `CCCN1Cc2cccc(C(=O)NCc3ccccc3)c2C1=O`, the inhibition is 10.8% (inactive).

Regarding `CCOc1ccc(CN2CCN(CCCc3ccccc3)C(CCO)C2)cc1` (stereo not drawn), the inhibition was 9.84% (inactive).

On to `O=C(CCc1n[nH]c(=O)[nH]c1=O)N/N=C/c1ccc(Br)o1`, for which the inhibition is -16.6% (inactive).

For `c1ccc(CCc2nc(-c3ccncc3)no2)cc1`, the inhibition was -15.3% (inactive).

For `C=CCC(C(=O)c1ccccc1)[N+](C)(C)CC=C` (stereo not drawn), the inhibition was -7.76% (inactive).

In the case of `COc1cc(NC(=O)c2ccc3c(c2)OCO3)ccc1NC(=O)c1cccs1`, the inhibition is -45.6% (inactive).

Turning to `Clc1ccc(Nc2ccc3ccccc3n2)cc1`, the inhibition is 89.2% (active).

As to `CC(OC(=O)c1cc2ccccc2[nH]1)C(=O)N(C)c1ccccc1` (stereo not drawn), the inhibition was -10.7% (inactive).

In the case of `CN(C)c1nnnn1-c1ccc(Cl)cc1`, the inhibition is 2.68% (inactive).

In the case of `Cc1nonc1C(=O)N/N=C/c1ccc(O)cc1`, the inhibition is 98.9% (active).

`O=C(c1ccc(F)cc1)n1cc(C(=S)N2CCOCC2)c2ccccc21`: the inhibition is 5.26% (inactive).

With `COC(=O)c1sccc1NC(=O)CC1C(=O)NCCN1C(=O)Nc1ccc(F)cc1F` (stereo not drawn), the inhibition is -25.4% (inactive).

For the molecule `COC(=O)c1ccc(NCC(=O)c2ccccc2)cc1`, the inhibition was 95.5% (active).

On to `Cc1ccccc1C(=O)Nc1ccc(N2CCCCCC2)cc1`, for which the inhibition was 72.7% (active).

As to `O=C1C2C3C=CC(C3)C2C(=O)N1c1ccc(-c2nc3ccccc3c(=O)o2)cc1` (stereo not drawn), the inhibition is -7.9% (inactive).

In the case of `Cc1ccc(-c2ccnc3nc(Sc4ncc(C(F)(F)F)cc4Cl)nn23)cc1`, the inhibition was 3.77% (inactive).

On to `O=C(Nc1ccccc1Cc1ccccc1)c1ccc2c(c1)SC1=NS(=O)(=O)CCN12`, for which the inhibition is -1.13% (inactive).

For `CCCc1nc2ccccc2c(=O)n1/N=C/c1ccc(O)c(O)c1`, the inhibition is -27.3% (inactive).

On to `CSCc1ccc(C(=O)Nc2cc(C)cc(C)c2)cc1`, for which the inhibition is 86% (active).
